PubChem BioAssay (NCATS)
Results filed as inconclusive are left out. Where a call stands in place of a potency, no number is given. Active and inactive are the calls of the source. Calls come from the whole dose curve; as a rule, active = well fitted curve in the direction sought with a large enough effect; inconclusive = small, poorly fitted or top-dose-only effect, or another doubt; inactive = no such curve, though single readings can be large; an effect the other way counts as inactive or inconclusive.

Target: Cytochrome P450 2C9 (Homo sapiens) (UniProt P11712)
Sequence (P11712 whole entry, looked up): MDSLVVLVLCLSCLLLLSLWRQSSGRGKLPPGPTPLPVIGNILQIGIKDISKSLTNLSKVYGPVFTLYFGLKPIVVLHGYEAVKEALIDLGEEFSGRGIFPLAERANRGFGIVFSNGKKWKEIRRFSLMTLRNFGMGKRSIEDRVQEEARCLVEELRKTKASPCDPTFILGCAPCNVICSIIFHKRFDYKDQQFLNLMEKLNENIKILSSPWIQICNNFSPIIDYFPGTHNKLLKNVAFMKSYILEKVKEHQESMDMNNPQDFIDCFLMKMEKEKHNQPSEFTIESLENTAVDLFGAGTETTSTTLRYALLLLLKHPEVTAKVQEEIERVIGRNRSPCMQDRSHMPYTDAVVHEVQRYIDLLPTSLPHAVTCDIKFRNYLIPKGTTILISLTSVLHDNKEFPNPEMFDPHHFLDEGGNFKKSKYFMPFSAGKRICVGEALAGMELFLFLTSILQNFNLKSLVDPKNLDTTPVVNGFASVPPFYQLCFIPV
Assay: qHTS for inhibitors of CYP2C9 against the NCATS DSHEA and TCM libraries (AID 1919973); note: potency is the fitted concentration of half-maximal effect
Conditions: recombinant CYP2C9 enzyme activity, luminescence; series mostly up to 58.3 µM
Outline: (§1)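 Each CYP isoform and its pro-luciferin substrate, at isoform-specific final concentrations, were preincubated 15 min at RT with substances. NADPH regeneration solution (1x) started a 30-45 min reaction, and P450-Glo luminescence was read.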

Row | SMILES | Potency
1 | COc1ccc2ccc(=O)oc2c1 | inactive
2 | O=c1ccc2ccc(O)cc2o1 | 7.08 µM (active)
3 | C=C(C)[C@H]1CC=C(C)C(=O)C1 | inactive

Target: Cytochrome P450 2C19 (Homo sapiens) (UniProt P33261)
Sequence (P33261 whole entry, looked up): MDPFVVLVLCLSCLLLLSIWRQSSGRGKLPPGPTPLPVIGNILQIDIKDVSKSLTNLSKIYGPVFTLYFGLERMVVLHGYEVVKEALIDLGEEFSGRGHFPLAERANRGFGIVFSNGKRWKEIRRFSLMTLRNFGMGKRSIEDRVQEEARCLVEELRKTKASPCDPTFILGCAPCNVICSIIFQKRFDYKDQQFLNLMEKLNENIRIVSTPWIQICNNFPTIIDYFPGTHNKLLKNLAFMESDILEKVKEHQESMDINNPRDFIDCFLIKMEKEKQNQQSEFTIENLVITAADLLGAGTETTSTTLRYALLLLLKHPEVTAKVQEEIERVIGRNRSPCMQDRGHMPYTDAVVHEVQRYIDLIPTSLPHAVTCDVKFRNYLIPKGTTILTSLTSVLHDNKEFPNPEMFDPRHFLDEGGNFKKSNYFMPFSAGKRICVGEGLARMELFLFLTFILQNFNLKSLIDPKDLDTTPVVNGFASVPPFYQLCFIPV
Assay: qHTS for inhibitors of CYP2C19 against the NCATS DSHEA and TCM libraries (AID 1919974);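 note: luminescence from luciferin released by CYP2C19 oxidation of a pro-luciferin substrate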; note: potency is the fitted concentration of half-maximal effect
Conditions: CYP2C19 enzyme inhibition, luminescence qHTS; series mostly up to 34.1 µM
Outline: as §1

Row | SMILES | Potency
4 | COc1ccc2ccc(=O)oc2c1 | inactive
5 | NC(Cc1c[nH]c2ccccc12)C(=O)O (configuration not stated) | 3.16 µM (active)
6 | O=C(/C=C/c1ccc(O)c(O)c1)OC(Cc1ccc(O)c(O)c1)C(=O)O (configuration not stated) | 3.55 µM (active)
7 | C=C(C)[C@H]1CC=C(C)C(=O)C1 | inactive
8 | C=C[C@](C)(O)CCC=C(C)C | 3.55 µM (active)
9 | O=c1cc(-c2ccc(O)cc2)oc2cc(O[C@H]3OC(CO)C(O)C(O)C3O)cc(O)c12 (some centres not stated) | inactive

Tested on: not listed separately
Assay: KB-3-1 P-gp reporter qHTS against the NCATS DSHEA and TCM libraries (AID 1919975)
Conditions: KB-3-1 parental cells, CellTiter-Glo luminescence viability, 72 h; series mostly up to 26.1 µM
Outline: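 Parental KB-3-1 cells, 500 cells/well, in DMEM with 10% FBS, exposed 72 h at 37 C to compounds in concentration-response. Viability read by CellTiter-Glo luminescence after 30 min at room temperature.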

Row | SMILES | outcome
10 | COc1ccc2ccc(=O)oc2c1 | inactive
11 | NC(Cc1c[nH]c2ccccc12)C(=O)O (configuration not stated) | inactive
12 | O=C(/C=C/c1ccc(O)c(O)c1)OC(Cc1ccc(O)c(O)c1)C(=O)O (configuration not stated) | inactive
13 | O=c1ccc2ccc(O)cc2o1 | inactive
14 | COC(=O)C1=CO[C@@H](C)[C@H]2CN3CCc4c([nH]c5ccccc45)[C@@H]3C[C@H]12 | inactive
15 | C=C(C)[C@H]1CC=C(C)C(=O)C1 | inactive
16 | C=C[C@](C)(O)CCC=C(C)C | inactive
17 | O=c1cc(-c2ccc(O)cc2)oc2cc(O[C@H]3OC(CO)C(O)C(O)C3O)cc(O)c12 (some centres not stated) | inactive

Target: Cytochrome P450 1A2 (Homo sapiens) (UniProt P05177)
Sequence (P05177 whole entry, looked up): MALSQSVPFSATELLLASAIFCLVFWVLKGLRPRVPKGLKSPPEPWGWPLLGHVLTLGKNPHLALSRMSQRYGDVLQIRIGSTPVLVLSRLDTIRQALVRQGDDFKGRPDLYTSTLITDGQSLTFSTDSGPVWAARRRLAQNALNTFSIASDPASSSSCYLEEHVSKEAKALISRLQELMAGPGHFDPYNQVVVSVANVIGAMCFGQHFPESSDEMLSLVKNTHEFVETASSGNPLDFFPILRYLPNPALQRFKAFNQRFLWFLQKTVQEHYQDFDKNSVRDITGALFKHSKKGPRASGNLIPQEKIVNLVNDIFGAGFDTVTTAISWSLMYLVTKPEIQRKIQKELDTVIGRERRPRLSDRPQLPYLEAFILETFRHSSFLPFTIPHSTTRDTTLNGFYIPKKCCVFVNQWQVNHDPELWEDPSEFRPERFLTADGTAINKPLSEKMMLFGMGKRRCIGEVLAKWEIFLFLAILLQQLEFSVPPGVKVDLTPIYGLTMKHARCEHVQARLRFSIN
Assay: qHTS for inhibitors of CYPIA2 against the NCATS DSHEA and TCM libraries (AID 1919976); note: potency is the fitted concentration of half-maximal effect
Conditions: recombinant CYP1A2 enzyme activity, luminescence; series mostly up to 37 µM
Source text: Assay Development and Screening Technology Laboratory (ADST)
National Center for Advancing Translational Sciences (NCATS), Rockville, MD
National Institute of Health (NIH), Bethesda, Maryland
Dietary Supplements and Natural Products have minor oversight of their safety and efficacy. We assembled a collection of Dietary Supplements and Natural Products (DSNP) as well as Traditional Chinese Medicinal (TCM) Plant extracts, which were screened against an in vitro panel of assays, including a liver cytochrome p450 enzyme panel, CAR/PXR signaling pathways, and P-gp transporter assays, to assess their activity. This pipeline facilitated the interrogation of Natural Product-Drug Interaction (NaPDI) through prominent metabolizing pathways. In addition, we compared the activity profiles of the DSNP/TCM substances with those of an approved drug collection. Many of the approved drugs have well-annotated mechanisms of action (MOA) while the MOAs for most of the DSNP and TCM samples remain unknown. Based on the premise that compounds with similar activity profiles tend to share similar targets or MOA, we clustered the library activity profiles to identify overlap with the NCATS Pharmaceutical Collection to predict the MOAs of the DSNP/TCM substances. Overall, we highlight four significant bioactivity profiles (measured by p-values) as examples of this prediction. To assess broad cytotoxicity, we employed screening against a HepG2 cell line. In addition, transporter-mediated drug interactions are utilized in the characterization of DDIs using a P-glycoprotein (P-gp) assays. To profile potential P-gp activity, a differential cell viability was measured against two cell lines: a parental KB-3-1 human cervical adenocarcinoma cell line and the drug-resistant subline KB-8-5-11 that overexpresses P-gp.
To this end, we profiled both collections for potential CAR and/or PXR activity, employing a previously published 1536-well qHTS assay.
[1] Lee TD, et al. A High-Throughput Screen of a Library of Therapeutics Identifies Cytotoxic Substrates of P-glycoprotein. Mol Pharmacol. Nov 2019;96(5):629-640. doi:10.1124/mol.119.115964
PROTOCOL TABLE (as described by Inglese J, Shamu CE and Guy RK. 2007)
SEQUENCE No. (e.g., 1, 2, 3, etc.); […] (e.g., Cells, Incubation, Reagent, etc.); VALUE; DESCRIPTION.
1; Reagent; 2 uL; cytochrome P450 enzyme and luciferin substrate or buffer only, white solid-bottom Greiner plate.
2; Compounds and control; 16 nL; Kalypsis pintool (Wako USA) equipped with a 1536-well pin head to transfer to the assay plates.
3; Incubation; 15 min; room temperature.
4; Reagent; 2 uL; nicotinamide adenine dinucleotide phosphate (NADPH).
5; Incubation; 30 - 45 min; room temperature in the dark.
6; Reagent; 4 uL; P450-Glo assay detection reagent.
7; Centrifuge; 1000 RPM; 15 seconds.
8; Incubation; 30 min; room temperature.
9; Read; Luminescence; ViewLux plate reader.
NOTES (numbers refer to Sequence numbers above)
1. A 2 uL mixture of corresponding enzymes and luciferin substrate (final concentrations CYP enzyme-specific and pro-luciferin substrate-specific) or minus-enzyme (assay buffer conditions supplied by the manufacturer for respective enzyme isoform; typically, 100 mM KPO4) and luciferin substrate were dispensed using a BioRAPTR FRD (Beckman Coulter, Brea, CA) into columns of a 1536-well white solid-bottom medium binding plate (Greiner Bio-One, Monroe, NC). Five isoforms of cytochrome P450 were used (CYP1A2, CYP2C9, CYP2C19, CYP2D6, and CYP3A4).
2. […] Intraplate controls furafylline (CYP1A2), sulfaphenazole (CYP2C9), ketoconazole (CYP2C19), quinidine (CYP2D6), and ketoconazole (CYP3A4) were used correspondingly.
3. Assay plates were incubated at room temperature for 15 min.
4-5. […]

Row | SMILES | Potency
18 | COc1ccc2ccc(=O)oc2c1 | 14.1 µM (active)
19 | NC(Cc1c[nH]c2ccccc12)C(=O)O (configuration not stated) | 3.55 µM (active)
20 | O=c1ccc2ccc(O)cc2o1 | inactive
21 | COC(=O)C1=CO[C@@H](C)[C@H]2CN3CCc4c([nH]c5ccccc45)[C@@H]3C[C@H]12 | 3.55 µM (active)
22 | C=C(C)[C@H]1CC=C(C)C(=O)C1 | inactive
23 | C=C[C@](C)(O)CCC=C(C)C | 3.55 µM (active)
24 | O=c1cc(-c2ccc(O)cc2)oc2cc(O[C@H]3OC(CO)C(O)C(O)C3O)cc(O)c12 (some centres not stated) | inactive

Tested on: not listed separately
Assay: qHTS Counterscreen for compound interference against the NCATS DSHEA and TCM libraries (AID 1919978);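 note: compounds preincubated with 1 µM D-luciferin or buffer before detection reagent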
Conditions: firefly luciferase detection reagent interference, luminescence
Source text: PI: Anton Simeonov Ph.D. Assay Development and Screening Technology Laboratory (ADST) National Center for Advancing Translational Sciences (NCATS), Rockville, MD National Institute of Health (NIH), Bethesda, Maryland Dietary Supplements and Natural Products have minor oversight of their safety and efficacy. We assembled a collection of Dietary Supplements and Natural Products (DSNP) as well as Traditional Chinese Medicinal (TCM) Plant extracts, which were screened against an in vitro panel of assays, including a liver cytochrome p450 enzyme panel, CAR/PXR signaling pathways, and P-gp transporter assays, to assess their activity. This pipeline facilitated the interrogation of Natural Product-Drug Interaction (NaPDI) through prominent metabolizing pathways. In addition, we compared the activity profiles of the DSNP/TCM substances with those of an approved drug collection. Many of the approved drugs have well-annotated mechanisms of action (MOA) while the MOAs for most of the DSNP and TCM samples remain unknown. Based on the premise that compounds with similar activity profiles tend to share similar targets or MOA, we clustered the library activity profiles to identify overlap with the NCATS Pharmaceutical Collection to predict the MOAs of the DSNP/TCM substances. Overall, we highlight four significant bioactivity profiles (measured by p-values) as examples of this prediction. To assess broad cytotoxicity, we employed screening against a HepG2 cell line. In addition, transporter-mediated drug interactions are utilized in the characterization of DDIs using a P-glycoprotein (P-gp) assays. To profile potential P-gp activity, a differential cell viability was measured against two cell lines: a parental KB-3-1 human cervical adenocarcinoma cell line and the drug-resistant subline KB-8-5-11 that overexpresses P-gp. […] To this end, we profiled both collections for potential CAR and/or PXR activity, employing a previously published 1536-well qHTS assay. […] Reference: [1] Lee TD, et al. A High-Throughput Screen of a Library of Therapeutics Identifies Cytotoxic Substrates of P-glycoprotein. Mol Pharmacol. Nov 2019;96(5):629-640. doi:10.1124/mol.119.115964
PROTOCOL TABLE (as described by Inglese J, Shamu CE and Guy RK. 2007) SEQUENCE No. (e.g., 1, 2, 3, etc.); […] (e.g., Cells, Incubation, Reagent, etc.); VALUE; DESCRIPTION. 1; Reagent; 4 uL; D-luciferin or buffer only, white solid-bottom Greiner plate. 2; Compounds and control; 16 nL; Kalypsis pintool (Wako USA). 3; Incubation; 15 min; room temperature. 4; Reagent; 4 uL; luciferin detection reagent. 5; Centrifuge; 1000 RPM; 15 sec. 6; Incubation; 30 min; room temperature. 7; Read; Luminescence; ViewLux plate reader. NOTES (numbers refer to Sequence numbers above) 1. To account for detection kit artifacts, compounds were counter-screened for interferences using previously described methods. Briefly, 4 uL of D-luciferin (final concentration 1 uM) or buffer (100 mM potassium phosphate) were dispensed into a 1536-well white solid-bottom medium binding plate. 2-3. Compounds (final concentration of 19.5 nM to 39.8 uM) and intraplate control PTC124 (final concentration range: 1.2 nM to 39.8 uM) were transferred (16 nL) via pintool (Wako Automation) and incubated (RT) for 15 min. 4-6. Next, 4 uL of reconstituted luciferin detection reagent was dispensed, and samples were centrifuged for 15 s at 1000 rpm and incubated (RT) for 30 min. 7. Plates were then read for luminescence intensity on a ViewLux detector. REFERENCES: [1] Inglese J, Shamu CE and Guy RK, Reporting data from high throughput screening of small molecule libraries, Nature Chemical Biology, 2007, 3(8): 438-441. doi.org/10.1038/nchembio0807-438. Auld DS, Southall NT, Jadhav A, Johnson RL, Diller DJ, Simeonov A, Austin CP, Inglese J. Characterization of chemical libraries for luciferase inhibitory activity. J Med Chem. 2008 Apr 24;51(8):2372-86. doi: 10.1021/jm701302v. Epub 2008 Mar 26. PMID: 18363348.

Row | SMILES | max response
25 | COc1ccc2ccc(=O)oc2c1 | 3.31% (inactive)
26 | NC(Cc1c[nH]c2ccccc12)C(=O)O (configuration not stated) | 1.56% (inactive)
27 | O=C(/C=C/c1ccc(O)c(O)c1)OC(Cc1ccc(O)c(O)c1)C(=O)O (configuration not stated) | -4.37% (inactive)
28 | O=c1ccc2ccc(O)cc2o1 | 2.6% (inactive)
29 | COC(=O)C1=CO[C@@H](C)[C@H]2CN3CCc4c([nH]c5ccccc45)[C@@H]3C[C@H]12 | -2.56% (inactive)
30 | C=C(C)[C@H]1CC=C(C)C(=O)C1 | 1.32% (inactive)
31 | C=C[C@](C)(O)CCC=C(C)C | -3.94% (inactive)
32 | O=c1cc(-c2ccc(O)cc2)oc2cc(O[C@H]3OC(CO)C(O)C(O)C3O)cc(O)c12 (some centres not stated) | -0.179% (inactive)
